These results are taken from PubChem BioAssay (NCI).

Among the test systems are SK-MEL-2 melanoma; EKVX NSCLC; SN12C renal; UO-31 renal; TK-10 renal; ACHN renal; CAKI-1 renal; A498 renal; CCRF-CEM leukemia; MOLT-4 leukemia; RPMI-8226 leukemia; OVCAR-8 ovarian; OVCAR-5 ovarian; OVCAR-4 ovarian; SK-OV-3 ovarian; IGROV1 ovarian; OVCAR-3 ovarian; HS 578T breast; NCI/ADR-RES ovarian.
Assay in all cases: NCI-60 one-dose screen, 48 h (100 = growth as untreated, 0 = no growth, -100 = all killed)
Details in all cases: 10 µM unless noted

Compounds without any hit were thinned out: in the full panel of roughly 83,000, 20% have a hit.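 Treatment: one concentration, 48 hours, 96-well format. Scoring: percent growth, with anything below 10 considered active.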 Values without a mark were called inactive. Activity calls are given as the source filed them.

Consider `CC(=O)O[C@H]1CC[C@]2(C)[C@H]3CC=C4[C@@H]5CC(C)(C)CC[C@]5(C(=O)NCCNCCN)CC[C@@]4(C)[C@]3(C)CC[C@H]2C1(C)C`, for which the growth is 82.5% with SK-MEL-2 melanoma; 28.8% with EKVX NSCLC; -89.9% (active) in the assay on SN12C renal; -91.6% (active) in the assay with UO-31 renal; -79% (active) in the assay on TK-10 renal; -100% (active) with ACHN renal. Besides, the growth was -68.7% (active) with CAKI-1 renal; 38.6% in the assay with A498 renal; -40.1% (active) with CCRF-CEM leukemia; -39.9% (active) with MOLT-4 leukemia; -44.4% (active) in the assay with RPMI-8226 leukemia; -85.3% (active) with OVCAR-8 ovarian. The growth in the assay on OVCAR-5 ovarian is -87.7% (active); with OVCAR-4 ovarian, -25% (active); in the assay on SK-OV-3 ovarian, 95.8%; with IGROV1 ovarian, -63.9% (active); in the assay on OVCAR-3 ovarian it was -91.4% (active); in the assay with HS 578T breast it was 80.6%. Also, the growth in the assay with NCI/ADR-RES ovarian is -86% (active).
In the case of `COc1ccc(/C=C/C(=O)c2ccc(O)c(CN3CCN(c4cc5c(cc4F)c(=O)c(C(=O)O)cn5C4CC4)CC3)c2)cc1`, the growth with SK-MEL-2 melanoma was 34.5%; in the assay on EKVX NSCLC, 57.3%; with SN12C renal it was 7.55% (active); in the assay on UO-31 renal, 3.15% (active); in the assay with TK-10 renal it was 52.7%; with ACHN renal it was 25.5%. Further, the growth in the assay on CAKI-1 renal was 32%; in the assay with A498 renal, -0.877% (active); in the assay with CCRF-CEM leukemia, 28.6%; in the assay on MOLT-4 leukemia it was 45.7%; in the assay with RPMI-8226 leukemia, -3.49% (active); in the assay with OVCAR-8 ovarian, 13.2%. The growth in the assay on OVCAR-5 ovarian is 47.5%; with OVCAR-4 ovarian, 88.1%; in the assay with SK-OV-3 ovarian it was 46.5%; in the assay on IGROV1 ovarian, 33.8%; with OVCAR-3 ovarian, 19.1%; with HS 578T breast, 35.4%. In addition, in the assay on NCI/ADR-RES ovarian, the growth was 43.1%.
Regarding `N#C/C(=C\c1ccc(-c2ccc(Cl)c(Cl)c2)o1)c1nc(-c2ccco2)cs1`, the growth with SK-MEL-2 melanoma was 108%; with EKVX NSCLC, 52.4%; in the assay with SN12C renal it was 98.6%; in the assay on UO-31 renal, 69.2%; in the assay with TK-10 renal, -7.19% (active); in the assay on ACHN renal, 94%. Further, the growth in the assay with CAKI-1 renal is 81.3%; with A498 renal, 94.2%; in the assay with CCRF-CEM leukemia, 94.1%; in the assay on MOLT-4 leukemia, 104%; in the assay with RPMI-8226 leukemia it was 63.6%; in the assay with OVCAR-8 ovarian, 101%. Also, the growth is 55.7% in the assay on OVCAR-5 ovarian; 37.6% with OVCAR-4 ovarian; 85.1% in the assay with SK-OV-3 ovarian; 81.1% in the assay on OVCAR-3 ovarian; 97.4% with HS 578T breast; 101% in the assay on NCI/ADR-RES ovarian.
Regarding `COc1ccc(/C=C(\C#N)C(=O)Nc2cccc(Nc3nc(SC)nc(-c4cccc([N+](=O)[O-])c4)c3C#N)c2)cc1OC`, the growth in the assay with SK-MEL-2 melanoma is 113%; in the assay on EKVX NSCLC, 88.2%; in the assay with SN12C renal, 96.5%; with UO-31 renal, 88.3%; in the assay on TK-10 renal it was 176%; with ACHN renal, 93.8%. Besides, the growth in the assay with CAKI-1 renal was 92.7%; in the assay on A498 renal it was 102%; in the assay on CCRF-CEM leukemia, 87.7%; in the assay with MOLT-4 leukemia it was 93.1%; in the assay with RPMI-8226 leukemia, 83.8%; with OVCAR-8 ovarian it was 102%. Moreover, the growth in the assay with OVCAR-5 ovarian was 96.6%; in the assay on OVCAR-4 ovarian, 91.1%; with SK-OV-3 ovarian, 99%; in the assay with IGROV1 ovarian, 74.7%; in the assay on OVCAR-3 ovarian, 112%; in the assay on HS 578T breast, 104%. Further, in the assay on NCI/ADR-RES ovarian, the growth was 104%.
Regarding `Nc1nc2ncc(CCNc3ccc(C(=O)O)cc3)nc2c(=O)[nH]1`, the growth is 96.3% with SK-MEL-2 melanoma; 120% with EKVX NSCLC; 106% in the assay on SN12C renal; 86.6% in the assay on UO-31 renal; 103% in the assay on TK-10 renal; 110% in the assay on ACHN renal. The growth is 98.3% in the assay with CAKI-1 renal; 120% in the assay on A498 renal; 87.9% with CCRF-CEM leukemia; 75.5% with MOLT-4 leukemia; 99.4% in the assay with RPMI-8226 leukemia; 108% in the assay with OVCAR-8 ovarian. Moreover, the growth in the assay on OVCAR-5 ovarian is 103%; in the assay on OVCAR-4 ovarian, 127%; in the assay on SK-OV-3 ovarian, 115%; with IGROV1 ovarian, 113%; in the assay with OVCAR-3 ovarian it was 128%; in the assay with HS 578T breast it was 117%. In the assay on NCI/ADR-RES ovarian, the growth is 115%.
`COC(=O)[C@]12CCC(C)(C)C[C@H]1[C@H]1C(=O)C[C@@H]3[C@@]4(C)c5c([nH]c6ccccc6c5=O)C(C)(C)[C@@H]4CC[C@@]3(C)[C@]1(C)CC2`: the growth was 75.5% in the assay with SK-MEL-2 melanoma; 52.4% in the assay on EKVX NSCLC; 70% with SN12C renal; 67.2% in the assay on UO-31 renal; 84.7% with TK-10 renal; 53% in the assay with ACHN renal. Further, the growth in the assay with CAKI-1 renal was 50.7%; in the assay with A498 renal it was 69%; in the assay with CCRF-CEM leukemia, 59.5%; in the assay with MOLT-4 leukemia it was 43.5%; with RPMI-8226 leukemia, 34.9%; in the assay with OVCAR-8 ovarian it was 59.2%. In addition, the growth in the assay with OVCAR-5 ovarian was 80.7%; with OVCAR-4 ovarian, 49%; in the assay on SK-OV-3 ovarian, 86.4%; with IGROV1 ovarian, 94.5%; in the assay with OVCAR-3 ovarian, 63.2%; in the assay on HS 578T breast, 87.1%. Besides, in the assay on NCI/ADR-RES ovarian, the growth was 49.6%.
Regarding `C=CC(=O)Nc1cccc(-c2nc(SC)nc(NCc3ccccc3)c2C#N)c1`, the growth with SK-MEL-2 melanoma was 60.8%; in the assay on EKVX NSCLC, 44%; in the assay with SN12C renal, 42.1%; in the assay with UO-31 renal, 31.1%; in the assay on TK-10 renal it was 69.1%; with ACHN renal, 50.6%. Moreover, the growth in the assay with CAKI-1 renal was 40.5%; in the assay on A498 renal it was -1.24% (active); in the assay with CCRF-CEM leukemia, 60.3%; in the assay with MOLT-4 leukemia it was 49.1%; in the assay on RPMI-8226 leukemia it was 38.5%; with OVCAR-8 ovarian it was 39.8%. Further, the growth in the assay on OVCAR-4 ovarian was 48.5%; in the assay with SK-OV-3 ovarian it was 72.2%; in the assay with IGROV1 ovarian, 57.3%; with OVCAR-3 ovarian, 48.4%; in the assay on HS 578T breast it was 51.8%; in the assay with NCI/ADR-RES ovarian, 48.3%.
For `COc1cccc(-c2nc3sccn3c2-c2ccnc(NCCNS(=O)(=O)c3ccccc3)c2)c1`, the growth with SK-MEL-2 melanoma was 30.1%; in the assay with EKVX NSCLC, 29.8%; in the assay on SN12C renal, 28.9%; in the assay with UO-31 renal, 5.71% (active); in the assay on TK-10 renal it was 55.5%; in the assay on ACHN renal, 10.4%. Moreover, the growth in the assay with CAKI-1 renal is 9.12% (active); with A498 renal, 44.2%; in the assay on CCRF-CEM leukemia it was 10.1%; with MOLT-4 leukemia, 12%; in the assay on RPMI-8226 leukemia, -27.1% (active); in the assay on OVCAR-8 ovarian, 13.9%. Besides, the growth is 45.3% in the assay with OVCAR-5 ovarian; 15.2% in the assay with OVCAR-4 ovarian; 42% in the assay with SK-OV-3 ovarian; 25.5% in the assay on IGROV1 ovarian; 42.2% in the assay on OVCAR-3 ovarian; 35.7% with HS 578T breast. The growth in the assay on NCI/ADR-RES ovarian was 6.38% (active).
